Six1-Eya2 inh: Six1/Eya2 interaction inhibition; AlphaScreen GST-Six1/His-Eya2 binding, biochemical; hits give low values; activity change, % (concentration not given with the values); 360,000 tested, 0.56% active; in the data active means activity change below about -65%; inconclusive means mostly about -30% to -63%
Target sequence (O00167 whole entry, looked up): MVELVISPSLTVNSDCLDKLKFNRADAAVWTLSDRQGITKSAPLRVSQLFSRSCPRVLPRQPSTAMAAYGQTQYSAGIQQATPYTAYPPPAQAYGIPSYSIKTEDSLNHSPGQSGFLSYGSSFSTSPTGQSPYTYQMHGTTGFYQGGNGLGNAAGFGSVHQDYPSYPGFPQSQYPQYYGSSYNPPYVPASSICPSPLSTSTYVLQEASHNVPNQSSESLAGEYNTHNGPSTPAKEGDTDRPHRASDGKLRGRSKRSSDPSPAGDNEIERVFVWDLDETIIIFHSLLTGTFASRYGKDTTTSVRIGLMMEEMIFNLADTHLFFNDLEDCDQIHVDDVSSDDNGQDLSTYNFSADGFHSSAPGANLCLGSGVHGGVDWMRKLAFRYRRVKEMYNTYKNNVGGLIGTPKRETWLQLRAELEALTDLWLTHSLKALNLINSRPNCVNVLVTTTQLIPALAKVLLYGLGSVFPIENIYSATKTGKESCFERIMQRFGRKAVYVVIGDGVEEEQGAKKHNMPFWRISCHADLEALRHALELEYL
Target sequence (Q15475 whole entry, looked up): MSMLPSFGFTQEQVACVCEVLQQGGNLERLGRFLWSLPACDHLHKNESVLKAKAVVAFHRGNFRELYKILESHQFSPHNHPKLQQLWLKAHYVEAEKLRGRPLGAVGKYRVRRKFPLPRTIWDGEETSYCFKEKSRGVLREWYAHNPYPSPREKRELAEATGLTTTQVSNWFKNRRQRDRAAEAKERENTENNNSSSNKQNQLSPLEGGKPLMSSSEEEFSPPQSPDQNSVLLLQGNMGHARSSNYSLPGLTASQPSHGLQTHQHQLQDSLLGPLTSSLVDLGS
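GST-Six1 + His-Eya2 (5X stock: 250/500 nM); Tris pH 8.0, 300 mM NaCl, 0.05% BSA, 0.02% Tween 20; GSH donor/Ni acceptor beads; 1 h 37 °C dark; AlphaScreen readout.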
TDP1 inh: inhibitors of human tyrosyl-DNA phosphodiesterase TDP1; recombinant TDP1, AlphaScreen DNA substrate cleavage; Potency, µM (highest dose often 130 µM), inactives show at the highest dose activity change, negative = inhibition, most hits filed as inhibitors; 350,000 tested, 0.28% active; AID 485290; further: potency means the concentration at half of the fitted maximal effect; nearly all actives have a fitted effect of over 40% in size
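Recombinant human Tdp1 (E. coli-expressed, 1 nM final) preincubated with compounds 15 min at room temperature, then 5'-biotin/3'-phosphotyrosine-FITC DNA substrate (15 nM final) added for 5 min. AlphaScreen beads (10 ug/ml final) added 10 min; cleavage lowers signal.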
CtBP-E1A inh: inhibitors of CtBP/E1A interaction | 340,000 tested, 0.49% active | activity change, % (no concentration beside the values) | AlphaScreen GST-E1A/His-CtBP binding, 1536-well; hits give low values; in the data active means activity change below about -65%; inconclusive means mostly about -30% to -63%
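AlphaScreen with 125 nM GST-E1A and 125 nM His-CtBP (5X stocks) in Tris pH 8.0, 300 mM NaCl, BSA, Tween 20, TCEP. Compounds preincubated 2 h at 37 deg C, then glutathione donor/nickel acceptor beads added for 1 h at 37 deg C in dark.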
DT40 TDP1 no CPT: qHTS for Inhibitors of human tyrosyl-DNA phosphodiesterase 1 (TDP1): qHTS in cells in absence of CPT | DT40 Tdp1-/- hTDP1 cells, no CPT, ATP luminescence, 48 h | Potency, µM (highest dose often 46.2 µM), inactives show at the top dose activity change, negative = growth inhibition, hits mostly inhibitors | 420,000 tested, 15% active | AID 686978, 2013; further: potency means the concentration at half of the fitted maximal effect; nearly all actives have a fitted effect of over 55% in size
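Growth kinetics read by CellTiter-Glo luminescence after ≥48 hr at 37 °C. Cells: DT40 Tdp1-/- stably carrying human TDP1, 400 per well, compound exposure in the absence of CPT (DMSO vehicle).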
IL1B secr inh: blocks inflammasome-driven IL-1 beta release | THP-1 LPS/ATP IL-1B secretion, AlphaLISA, 16 h; hits give low values | activity change, % at 57.5 µM | 360,000 tested, 4.7% active; in the data active means activity change below about -50%; inconclusive means mostly about -30% to -49%
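THP-1 cells pretreated 1 hr with compounds (up to 57.5 uM final), then stimulated with LPS (250 ng/mL final) plus ATP (1.25 mM final); secreted IL-1B measured by AlphaLISA after 16 hr, decreased signal indicating inhibition.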
DT40 TDP1 CPT: growth inhibition of DT40 Tdp1-/-;hTDP1 cells with camptothecin (screen for TDP1 inhibitors); chicken DT40 Tdp1-/-;hTDP1 cells + 20 nM CPT, ATP luminescence, 48 h; Potency, µM (highest dose often 46.2 µM), inactives show at the highest dose activity change, negative = growth inhibition, most hits filed as inhibitors; 420,000 tested, 12% active; AID 686979; further: potency means the concentration at half of the fitted maximal effect; nearly all actives have a fitted effect of over 55% in size
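Cell growth measured by CellTiter-Glo luminescence after a minimum 48 h, 37 C compound exposure with 20 nM CPT in Tdp1-knockout DT40 cells stably expressing hTDP1, seeded 400/well; qHTS titration format.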
An asterisk follows results filed as active; ! = repeats disagree; [ ] = remark or other dose. Rows were chosen to be rich in hits. Some 18% of all compounds tested hit in one or more screens of this group. Unless noted, the call rests on the fitted dose curve; in most records, active means well fitted curve in the direction sought with a large enough effect; inconclusive means small, poorly fitted or top-dose-only effect, or another doubt; inactive means no such curve, though single readings can be large; an effect the other way counts as inactive or inconclusive. On the % scale 0 is the no-effect control and ±100 the full control effect.

Screening COc1ccc(C(C)=O)cc1CC1(C)C(=O)Nc2ccc(-c3ccccc3OC)cc21 (centres undefined) returned Six1-Eya2 inh -7, CtBP-E1A inh -1, DT40 TDP1 no CPT inconclusive, IL1B secr inh -2 and DT40 TDP1 CPT inconclusive.
`O=C(c1ccc(C(F)(F)F)cc1)C1CCCN(Cc2ccncc2)C1` (centres undefined) gave Six1-Eya2 inh 0, TDP1 inh -8%, CtBP-E1A inh 10, DT40 TDP1 no CPT 10µM*, IL1B secr inh -22 and DT40 TDP1 CPT 10µM*.
CS(=O)(=O)c1ccc(C2=C(CNC(=O)c3cccnc3)[C@H]3CC[C@@H](C2)N3Cc2ccco2)cc1 was read as Six1-Eya2 inh -2, CtBP-E1A inh 0, DT40 TDP1 no CPT -4%, IL1B secr inh 15 and DT40 TDP1 CPT 16%.
Screening COc1ccc(-n2c(-c3ccccc3[N+](=O)[O-])nc3ccccc3c2=O)cc1 returned Six1-Eya2 inh -14, CtBP-E1A inh -6, DT40 TDP1 no CPT 15µM*, IL1B secr inh -10 and DT40 TDP1 CPT 23µM*.
c1cc2cc(c1)C[n+]1ccc(c3ccccc31)NCc1ccc(cc1)CNc1cc[n+](c3ccccc13)C2 was read as TDP1 inh -7%[56.1 µM], DT40 TDP1 no CPT 6.7µM* and DT40 TDP1 CPT 9.4µM*.
For O=C(c1ccc2c(c1)N(Cc1c(F)cccc1Cl)C(=O)c1ccccc1S2)N1CCC2(CC1)OCCO2 the results were TDP1 inh 5%, DT40 TDP1 no CPT 23µM* and DT40 TDP1 CPT inconclusive.
COc1ccc(-n2c(/C=C/c3ccc(O)c(OC)c3)nc3ccccc3c2=O)cc1 was read as Six1-Eya2 inh -2, TDP1 inh -2%, DT40 TDP1 no CPT 26µM*, IL1B secr inh -67* and DT40 TDP1 CPT 21µM*.
Screening CCc1nc2ccc(C(=O)NCCN3CCNC3=O)cn2c1N(CC)Cc1cccc(Br)c1 returned Six1-Eya2 inh 3, CtBP-E1A inh -4, DT40 TDP1 no CPT inconclusive, IL1B secr inh -4 and DT40 TDP1 CPT inconclusive.
`COC(=O)C1=C(c2ccc(OCc3ccccc3)cc2)C[C@@H]2CC[C@H]1N2C(=O)NCCCCc1ccccc1` gave Six1-Eya2 inh -6, CtBP-E1A inh -5, DT40 TDP1 no CPT 18µM*, IL1B secr inh -25 and DT40 TDP1 CPT inconclusive.
COc1cc(NS(=O)(=O)c2ccc3c(c2)oc(=O)n3C)cc(OC)c1OC was read as Six1-Eya2 inh 5, TDP1 inh 2%, CtBP-E1A inh -1, DT40 TDP1 no CPT 9.2µM*, IL1B secr inh 72 and DT40 TDP1 CPT 13µM*.
`CC[n+]1c(/C=C/C=C/c2ccc(N(C)C)cc2)sc2ccccc21` gave Six1-Eya2 inh 0, TDP1 inh 3%, CtBP-E1A inh 4, DT40 TDP1 no CPT 0.052µM*, IL1B secr inh -97* and DT40 TDP1 CPT 0.0092µM*.
Cc1cc(-c2nc3ccccc3s2)ccc1NC(=O)c1cc(Cl)ccc1Cl was read as TDP1 inh -5%, DT40 TDP1 no CPT inconclusive and DT40 TDP1 CPT inconclusive.
Screening CN1[C@@H]2CC[C@H]1CC(OC(=O)C1C=Nc3ccccc31)C2 (some centres undefined) returned Six1-Eya2 inh 4, TDP1 inh 5%, CtBP-E1A inh -20, DT40 TDP1 no CPT inconclusive, IL1B secr inh inconclusive and DT40 TDP1 CPT -17%.
COc1ccccc1-c1nc2c(c(SCc3cccc(Cl)c3)n1)Cc1c(CO)cnc(C)c1O2 was read as TDP1 inh 8%, DT40 TDP1 no CPT 18µM* and DT40 TDP1 CPT 9.2µM*.
C[C@H](CO)N1C[C@H](C)[C@@H](CN(C)C(=O)Nc2ccc(C(F)(F)F)cc2)Oc2c(NS(=O)(=O)c3cccs3)cccc2C1=O was read as Six1-Eya2 inh 4, TDP1 inh 0%, CtBP-E1A inh 3, DT40 TDP1 no CPT inconclusive, IL1B secr inh -5 and DT40 TDP1 CPT inconclusive.
`CCCC(=O)Nc1cc(C(=O)N2CCC3(CC2)OCCO3)ccc1S(=O)(=O)c1ccc(C)cc1` gave Six1-Eya2 inh 1, TDP1 inh 1%, CtBP-E1A inh 1, DT40 TDP1 no CPT -14%, IL1B secr inh 30 and DT40 TDP1 CPT inconclusive.
Screening CCOC(=O)[C@]12Cc3cc(C)ccc3[C@H]1N(Cc1ccccc1)C(=O)c1ccccc12 returned Six1-Eya2 inh -3, CtBP-E1A inh -4, DT40 TDP1 no CPT 15µM*, IL1B secr inh -3 and DT40 TDP1 CPT 10µM*.
O=C(NCc1ccc(Cl)cc1)C1CCN(C(=O)c2cnn(-c3ccccc3)c2-n2cccc2)CC1 was read as TDP1 inh 0%, DT40 TDP1 no CPT 10µM* and DT40 TDP1 CPT 15µM*.
For COc1ccc(CCN)cc1O the results were Six1-Eya2 inh -4, TDP1 inh 3%, CtBP-E1A inh 2, DT40 TDP1 no CPT -20%, IL1B secr inh 0 and DT40 TDP1 CPT -25%.
CC[n+]1c(-c2ccccc2)c2cc(N)ccc2c2ccc(N)cc21 was read as Six1-Eya2 inh inconclusive, TDP1 inh 9%, CtBP-E1A inh -17, DT40 TDP1 no CPT 0.15µM*, IL1B secr inh -99* and DT40 TDP1 CPT 0.16µM*.
For O=C(Nc1ncc(Cc2ccccc2)s1)C1=NCCN1 the results were Six1-Eya2 inh -18, TDP1 inh 6%, CtBP-E1A inh 0, DT40 TDP1 no CPT inconclusive, IL1B secr inh -6 and DT40 TDP1 CPT -28%.
Screening CC[C@@]1(C(=O)OC)N[C@H](CN(C)C(=O)c2ccc(C(C)(C)C)cc2)[C@@H]2C(=O)N(Cc3ccccc3)C(=O)[C@@H]21 returned Six1-Eya2 inh 4, TDP1 inh 2%, CtBP-E1A inh 2, DT40 TDP1 no CPT 16µM*, IL1B secr inh -20 and DT40 TDP1 CPT inconclusive.
C#Cc1cccc2c1c(C(=O)c1ccc(Cn3c(C)nc4cnccc43)c(F)c1)cn2C(=O)N(C)C was read as TDP1 inh 11%.
Screening COC(=O)C1=C(c2ccc(-c3ccccc3)c(F)c2)C[C@@H]2CC[C@H]1N2C(=O)NCCc1ccccc1 returned Six1-Eya2 inh 0, TDP1 inh 3%, DT40 TDP1 no CPT 16µM*, IL1B secr inh -10 and DT40 TDP1 CPT inconclusive.
Screening CCc1ccc(-n2nc(C)c3c2NC(=O)CSC3c2ccccc2C)cc1 (centres undefined) returned TDP1 inh 3%, DT40 TDP1 no CPT 18µM* and DT40 TDP1 CPT inconclusive.
For CC(=Nc1ccc2c(c1)CCC2)c1c(O)n(-c2ccccc2)c(=O)[nH]c1=O the results were Six1-Eya2 inh -3, TDP1 inh 1%, CtBP-E1A inh 5, DT40 TDP1 no CPT -2%, IL1B secr inh 9 and DT40 TDP1 CPT 8%.
CC(C)(C#CCCCCC#CC(C)(C)[N+](C)(C)C)[N+](C)(C)C was read as TDP1 inh 4%.
